According to PubChem BioAssay (Tox21):
Results filed as inconclusive are left out. Unmarked numbers belong to inactive results. The source made the active and inactive calls. Calls follow the shape of the full dose curve.

Assay: p53 small molecule agonists, cell-based qHTS assay: qHTS cell viability counter screen (AID 1963581); also: nearly all actives have a fitted effect of over 45% in size
Settings: p53RE-bla HCT-116 viability, ATP luminescence, 16 h; series mostly up to 66 µM; activity change, negative = cytotoxicity: at the top concentration
Description: National Center for Advancing Translational Sciences [NCATS]
Division of Preclinical Innovation [DPI]
U.S. Environmental Protection Agency [EPA]
National Institutes of Environmental Health Sciences [NIEHS]
National Toxicology Program [NTP]
U.S. Food and Drug Administration [FDA]
p53, a tumor suppressor protein, is activated following cellular insult, including DNA damage and other cellular stresses. The activation of p53 regulates cell fate by inducing DNA repair, cell cycle arrest, apoptosis, or cellular senescence. The activation of p53, therefore, is a good indicator of DNA damage and other cellular stresses. The CellSensor p53RE-bla HCT-116 cell line (Invitrogen) contains a stably integrated beta-lactamase reporter gene under control of the p53 response elements. The activation of the reporter gene under culture conditions can be detected by fluorescence intensity. This cell line was used to screen the Tox21 compound library in a 1536-well plate format and to identify agonists that activate the p53 signaling pathway. The cytotoxicity of the Tox21 compound library against the p53 RE-bla HCT-116 cell line was tested in parallel by measuring the intra cellular ATP content in the same wells.
Tox21 Assay Protocol Summary:
The p53RE-bla cells were dispensed at 4,000 cells/5 ul/well in 1536-well black wall/clear bottom plates using a Multidrop dispenser. After the assay plates were incubated at a 37 C/5% CO2 incubator for 5 hours, 23 nL of compounds dissolved in DMSO, positive controls or DMSO only was transferred to the assay plate by a pin tool. The plates were incubated at 37 C for 16 hours. After 1 uL of LiveBLAzerTM B/G FRET substrate was added using a Flying Reagent Dispenser, the plates were incubated at room temperature for 2 hours, and fluorescence intensity was measured by an Envision plate reader. For cell viability readout that measures cytotoxicity, 4 ul/well of CellTiter-Glo reagent was added into the assay plates using a Flying Reagent Dispenser. After 30 min incubation at room temperature, the luminescence intensity in the plates was measured using a ViewLux plate reader.
% is scaled to controls: 0 for no effect and ±100 for the full control effect; potency is read from the fitted curve at half-maximal effect.

Row | Structure (SMILES) | activity change, negative = cytotoxicity | Potency
1 | CNC(=O)Oc1cccc(C(C)C)c1 | 8.82% | –
2 | CCC[CH2][Sn]([CH2]CCC)([CH2]CCC)[CH2]CCC | – | 40.8 µM (active)
3 | CC(=O)[O][Pb]([c]1ccccc1)([c]1ccccc1)[c]1ccccc1 | – | 16.2 µM (active)
4 | COC(N)=O | 3.69% | –
5 | CC1COC(Cn2cncn2)(c2ccc(Oc3ccc(Cl)cc3)cc2Cl)O1 (stereo not given) | -18% | –
6 | CCOC(=O)c1ncn2c1CN(C)C(=O)c1c(I)cccc1-2 | 5.22% [at 30.3 µM] | –
7 | CC(=O)[O-].CC(=O)[O-].CC(=O)[O-].[Sb+3] | 11.8% [at 2.33 µM] | –
8 | Oc1ccccc1Br | 5.85% | –
9 | CC(C)(c1ccccc1)c1ccc(O)cc1 | – | inactive
10 | O=[N+]([O-])c1cccc2cccc([N+](=O)[O-])c12 | 26.6% | –
11 | CC(=O)c1cc(C(C)(C)C)cc2c1CCC2(C)C | 8.97% | –
12 | N#CN | -1.31% [at 172 µM] | –
13 | CC(C)N(Cc1ccccc1)C(=O)C(C)(C)C | -0.311% | –
14 | C[C@H]1CNCCc2ccc(Cl)cc21 | 21.2% [at 30.3 µM] | –
15 | CCSC(C)CC1CC(=O)C(/C(CC)=N/OC/C=C/Cl)=C(O)C1 (stereo not given) | 5.69% [at 30.3 µM] | –
16 | O=c1[nH]c2ccccc2o1 | -8.92% | –
17 | O=C(O)c1cc(I)cc(I)c1I | 0.972% | –
18 | N#CC(C#N)=Cc1ccc(O)c(O)c1 | 18.1% [at 30.3 µM] | –
19 | CC(Cc1ccccc1)NCCn1cnc2c1c(=O)n(C)c(=O)n2C (stereo not given) | 4.83% | –
20 | O=[N+]([O-])c1cc(Cl)c(Cl)cc1Cl | -1.86% | –

Row | Structure (SMILES) | activity change, negative = cytotoxicity | Potency
21 | CC(=O)[O-].CC(=O)[O-].O.O.[Zn+2] | -0.296% | –
22 | O=[N+]([O-])c1cc(C(F)(F)F)c(Cl)c([N+](=O)[O-])c1Nc1ncc(C(F)(F)F)cc1Cl | – | 40.8 µM (active)
23 | C=CC(=C)C | 0% | –
24 | O=C1OC(CCN2CCCCC2)OC1(c1ccccc1)c1ccccc1 (stereo not given) | -9.91% [at 30.3 µM] | –
25 | COC1=CC(=O)O[C@@H](/C=C/c2ccc3c(c2)OCO3)C1 | 4.81% | –
26 | CCOC(=O)C(SP(=S)(OC)OC)c1ccccc1 (stereo not given) | 1.59% | –
27 | C=C(Cl)Cl | -0.404% | –
28 | S=C=Nc1ccccc1 | 2.69% | –
29 | CCOC(=O)OC1=C(c2cc(C)ccc2C)C(=O)NC12CCC(OC)CC2 (stereo not given) | 3.73% | –
30 | CCC(C)(NC(=O)c1cc(Cl)c(C)c(Cl)c1)C(=O)CCl (stereo not given) | -1.14% | –
31 | C[C@H](CN1CCOCC1)C(C(=O)N1CCCC1)(c1ccccc1)c1ccccc1 | 2.19% | –
32 | c1ccc(OCC2CO2)cc1 (stereo not given) | 4.63% | –
33 | C[C@@H]1CC[C@H]2[C@@H](C)C(=O)O[C@@H]3O[C@@]4(C)CC[C@@H]1[C@]32OO4 | -9.42% [at 30.3 µM] | –
34 | CCN(C(C)=O)c1cccc(-c2ccnc3c(C#N)cnn23)c1 | 1.26% [at 30.3 µM] | –
35 | CC(C)Br | -3.92% | –
36 | C[C@]12Cc3nonc3C[C@@H]1CC[C@@H]1[C@@H]2CC[C@@]2(C)[C@H]1CC[C@]2(C)O | -25.7% [at 30.3 µM] | –
37 | CCN(CC)C(=O)[C@@H]1C=C2c3cccc4[nH]cc(c34)C[C@H]2N(C)C1 | -7.05% [at 172 µM] | –
38 | COc1cccc(C(=O)CCN[C@@H](C)[C@H](O)c2ccccc2)c1 | 5.68% [at 30.3 µM] | –
39 | CN1[C@@H]2CC[C@H]1CC(OC(=O)c1cc(Cl)cc(Cl)c1)C2 (stereo not given in full) | -15.4% [at 30.3 µM] | –
40 | O=C1c2ccccc2C(=O)C1C(=O)C(c1ccccc1)c1ccccc1 | -11.3% [at 30.3 µM] | –
